PubChem BioAssay (NCATS)
Several values for one entry are separate records, joined by “and”; a condition that tells them apart may be missing. Equal entries are not always repeated. Results filed as inconclusive are left out. Activity calls are given as the source filed them. Unless noted, calls follow the shape of the full dose curve.

biological target: Glucocorticoid receptor (Homo sapiens) (UniProt P04150); test: GR-EFC Redistribution (AID 451); details: CHO-K1 GR-EFC translocation, beta-gal luminescence, 2 h; also: potency is read from the fitted curve at half-maximal effect
In short: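 CHO-K1 cells stably expressing nuclear-localized β-gal enzyme acceptor and GR fused C-terminally to the enzyme donor fragment; ligand-driven nuclear translocation restores β-gal by complementation. Compounds titrated up to 46 uM final, 2 h at 37 °C; luminescence read.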

Sequence of Glucocorticoid receptor (Homo sapiens) (P04150 whole entry, looked up, the tested form may be a part): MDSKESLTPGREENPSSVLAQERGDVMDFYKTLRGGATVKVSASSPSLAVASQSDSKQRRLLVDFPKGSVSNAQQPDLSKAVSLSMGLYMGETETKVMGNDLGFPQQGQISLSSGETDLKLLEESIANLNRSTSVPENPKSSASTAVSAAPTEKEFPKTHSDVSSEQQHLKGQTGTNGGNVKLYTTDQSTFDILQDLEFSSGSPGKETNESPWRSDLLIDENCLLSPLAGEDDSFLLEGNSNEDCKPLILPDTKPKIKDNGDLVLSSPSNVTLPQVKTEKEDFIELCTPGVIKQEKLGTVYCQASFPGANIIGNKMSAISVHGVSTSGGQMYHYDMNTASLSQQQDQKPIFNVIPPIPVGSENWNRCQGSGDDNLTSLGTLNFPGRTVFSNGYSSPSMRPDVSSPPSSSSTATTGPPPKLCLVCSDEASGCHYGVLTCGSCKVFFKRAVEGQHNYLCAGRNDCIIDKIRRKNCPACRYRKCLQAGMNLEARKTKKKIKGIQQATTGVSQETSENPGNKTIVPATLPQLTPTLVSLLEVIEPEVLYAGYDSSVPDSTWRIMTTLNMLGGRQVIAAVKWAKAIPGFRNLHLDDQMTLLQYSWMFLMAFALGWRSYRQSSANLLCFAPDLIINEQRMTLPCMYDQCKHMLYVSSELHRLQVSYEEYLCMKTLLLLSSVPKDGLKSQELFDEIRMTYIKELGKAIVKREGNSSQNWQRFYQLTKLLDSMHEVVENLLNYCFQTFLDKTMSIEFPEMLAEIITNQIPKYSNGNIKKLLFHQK

Potency, inactive:
CSc1ccc2c(c1)N(CC[C@H]1CCCCN1C)c1ccccc1S2 > 46 µM and > 20.6 µM
COC(=O)C1=C(C)NC(C)=C(C(=O)OCCN(C)Cc2ccccc2)[C@@H]1c1cccc([N+](=O)[O-])c1 > 46 µM
N#C[C@@H](Cc1ccc(O)c(O)c1)C(=O)N1CCc2ccccc21 > 46 µM
Cc1c(C)c2c(c(C)c1O)CC[C@@](C)(CN1CCN(c3cc(N4CCCC4)nc(N4CCCC4)n3)CC1)O2 > 46 µM

biological target: 3',5'-cyclic-AMP phosphodiesterase 4B (Homo sapiens) (UniProt Q07343); test: qHTS Assay for Inhibitors of PDE-IV (AID 607; active = well fitted activation curve with a large enough effect in the main read-out, with a control signal flat, not every such curve was filed as active); details: HEK293 ACTOne CNG channel cells, membrane potential fluorescence; series mostly up to 22.9 µM
In short: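 HEK293 ACTOne cells with CNG channel (1000/well), endogenous PDE4; membrane potential dye, compounds up to 22.9 uM final. Fluorescence Ex 535/Em 590; RO 20-1724 (100 uM final) as reference.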

Sequence of 3',5'-cyclic-AMP phosphodiesterase 4B (Homo sapiens) (Q07343 whole entry, looked up): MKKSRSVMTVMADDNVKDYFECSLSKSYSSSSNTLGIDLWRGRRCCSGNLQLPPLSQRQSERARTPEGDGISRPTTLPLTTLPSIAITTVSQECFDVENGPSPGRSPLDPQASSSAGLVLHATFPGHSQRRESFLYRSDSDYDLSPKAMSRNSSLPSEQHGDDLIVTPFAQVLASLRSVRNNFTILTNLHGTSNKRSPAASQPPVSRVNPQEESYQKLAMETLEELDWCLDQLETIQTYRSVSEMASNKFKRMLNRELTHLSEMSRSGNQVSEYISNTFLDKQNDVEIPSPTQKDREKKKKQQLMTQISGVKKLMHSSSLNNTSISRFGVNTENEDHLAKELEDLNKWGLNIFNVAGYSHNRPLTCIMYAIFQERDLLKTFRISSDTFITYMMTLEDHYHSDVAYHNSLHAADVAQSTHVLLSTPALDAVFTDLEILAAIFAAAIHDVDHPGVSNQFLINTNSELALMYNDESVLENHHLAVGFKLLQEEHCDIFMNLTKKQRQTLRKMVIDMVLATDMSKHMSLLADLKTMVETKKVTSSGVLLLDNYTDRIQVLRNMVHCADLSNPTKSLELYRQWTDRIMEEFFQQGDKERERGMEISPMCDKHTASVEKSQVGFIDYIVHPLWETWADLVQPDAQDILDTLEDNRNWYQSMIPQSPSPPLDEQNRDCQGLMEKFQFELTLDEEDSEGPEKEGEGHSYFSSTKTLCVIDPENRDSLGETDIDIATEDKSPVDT

Potency, inactive:
CSc1ccc2c(c1)N(CC[C@H]1CCCCN1C)c1ccccc1S2
N#C[C@@H](Cc1ccc(O)c(O)c1)C(=O)N1CCc2ccccc21
Cc1c(C)c2c(c(C)c1O)CC[C@@](C)(CN1CCN(c3cc(N4CCCC4)nc(N4CCCC4)n3)CC1)O2
